Compound activity from PubChem.
Sampled rows, rich in hits. Any-hit rate of the full collection: about 1.3%.
GLD-1 RNA inh: GLD-1-TGE RNA interaction inhibition (C. elegans); Q17339; purified GLD-1 + fluorescein TGE RNA, fluorescence polarization; inhibition, % at 5.96 µM; 320,000 compounds, 0.44% hits;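 active means percent inhibition above a per-plate cutoff, the plate mean of test compounds plus 3 SD, cut at about 30% in these data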
EBV gp42 block: blocks Epstein-Barr virus glycoprotein 42 binding; 220,000 compounds, 0.42% hits; inhibition, % (tested at 21.74 µM); Fluorescence polarization binding assay, mP read-out; Q1HVG2; in the data active means inhibition above about 50%
MEX-5 binding: C. elegans MEX-5 TCR-2 RNA binding activity. MEX-5/FITC-TCR2 RNA binding, fluorescence polarization; hits give low values. activity score (negative = inhibition of binding), % at 10 µM. 300,000 compounds, 0.38% hits;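 active means inhibition past about -25% in most replicates, and total fluorescence under double the plate's negative control median, limit read from the data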
MCL1-BIM inh: MCL1-BIM-BH3 interaction inhibition (human); GST-MCL1 / FITC-Bim-BH3 fluorescence polarization; inhibition, % at 10.9 µM; 320,000 compounds, 0.68% hits;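 active means inhibition above the mean inhibition of all tested compounds plus 3 SD, set per campaign, cut at about 40% in these data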;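 further: higher means more loss of mP so more displacement of Bim peptide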
Target sequence (Q07820 whole entry, looked up): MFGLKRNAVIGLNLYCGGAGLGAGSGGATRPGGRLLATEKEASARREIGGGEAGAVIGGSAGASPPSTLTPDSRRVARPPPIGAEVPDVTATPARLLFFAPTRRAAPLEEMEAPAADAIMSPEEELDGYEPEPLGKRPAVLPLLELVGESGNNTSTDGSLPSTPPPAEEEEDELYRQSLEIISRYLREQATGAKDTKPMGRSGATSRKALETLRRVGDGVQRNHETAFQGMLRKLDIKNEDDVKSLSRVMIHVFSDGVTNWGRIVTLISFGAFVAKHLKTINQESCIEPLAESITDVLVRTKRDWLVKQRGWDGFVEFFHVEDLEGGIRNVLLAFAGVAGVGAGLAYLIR
Bcl-xL primary: inhibitors of human Bcl-xL; 320,000 compounds, 0.7% hits; inhibition, % at 10.9 µM; GST-Bcl-xL / FITC-Bim BH3 peptide fluorescence polarization;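 active means inhibition above the mean of all tested compounds plus 3 SD, cutoff set per campaign, cut at about 30% in these data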;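 further: inhibitors lower millipolarization by displacing the labeled peptide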
GLD-1 TGE cf: GLD-1 TGE RNA interaction inhibition, confirmation. shares compounds with GLD-1 RNA inh. AID 2459. inhibition, % at 5.96 µM. 550 compounds, 10% hits. GLD-1/FL-TGE RNA fluorescence polarization, biochemical;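 active means average inhibition across triplicates above the hit cutoff set in the primary screen, cut at about 32% in these data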
Hits are given with their value.

Screening COCCNc1ccc([N+](=O)[O-])cc1C(=O)Nc1cccc(C)n1 returned GLD-1 RNA inh 68.0, EBV gp42 block inactive, MEX-5 binding inactive, MCL1-BIM inh inactive, Bcl-xL primary inactive and GLD-1 TGE cf inactive.
Screening CC1=C(C(N)=O)S(=O)(=O)c2ccccc21 returned GLD-1 RNA inh 38.1, EBV gp42 block inactive, MEX-5 binding inactive, MCL1-BIM inh inactive, Bcl-xL primary inactive and GLD-1 TGE cf inactive.
`O=C(OC(C(=O)Nc1ccc(Cl)c(C(F)(F)F)c1)c1ccccc1)C1=COCCO1` (stereo unspecified) gave GLD-1 RNA inh 45, EBV gp42 block inactive, MEX-5 binding inactive, MCL1-BIM inh inactive, Bcl-xL primary inactive and GLD-1 TGE cf inactive.
COc1cccc(-c2ccc(NC(=O)C3CCCN(CCCn4nc(C)cc4C)C3)cc2)c1 (stereo unspecified) was read as GLD-1 RNA inh inactive, MEX-5 binding inactive, MCL1-BIM inh inactive and Bcl-xL primary inactive.
Screening COC(=O)c1ccc(NC(=O)CSc2ccccc2)cc1 returned GLD-1 RNA inh 36.7, EBV gp42 block inactive, MEX-5 binding inactive, MCL1-BIM inh inactive, Bcl-xL primary 37.9 and GLD-1 TGE cf inactive.
`COC(=O)c1ccc(C)c(NC(=O)CCSc2ccccc2)c1` gave GLD-1 RNA inh inactive, EBV gp42 block inactive, MEX-5 binding inactive, MCL1-BIM inh inactive and Bcl-xL primary inactive.
`COc1ccc(C(=O)NC(=S)Nc2ccc(CN3CCOCC3)cc2)cc1` gave GLD-1 RNA inh 64, EBV gp42 block inactive, MEX-5 binding inactive, MCL1-BIM inh inactive, Bcl-xL primary inactive and GLD-1 TGE cf inactive.
O=C(Nc1sc2c(c1C(=O)O)CCC2)c1ccccc1 was read as GLD-1 RNA inh 49.2, EBV gp42 block inactive, MEX-5 binding inactive, MCL1-BIM inh inactive, Bcl-xL primary inactive and GLD-1 TGE cf inactive.
Screening COC(=O)CC1=C(C(=O)OC)C(c2ccncc2)C(C#N)=C(N)O1 (stereo unspecified) returned GLD-1 RNA inh inactive, EBV gp42 block inactive, MEX-5 binding inactive, MCL1-BIM inh inactive and Bcl-xL primary inactive.
`CC(C)c1ccc(/C=N/n2nnnc2Nc2ccccc2)cc1` gave GLD-1 RNA inh 49, EBV gp42 block inactive, MEX-5 binding inactive, MCL1-BIM inh inactive, Bcl-xL primary 43 and GLD-1 TGE cf inactive.
Screening O=C(O)c1ccccc1C(=O)Nc1ccc(-c2csc(-c3ccccc3)n2)cc1 returned GLD-1 RNA inh 94.3, EBV gp42 block inactive, MEX-5 binding inactive, MCL1-BIM inh inactive, Bcl-xL primary inactive and GLD-1 TGE cf inactive.
Screening CC1(C)Cc2c(C#N)c(N)sc(=S)c2CO1 returned GLD-1 RNA inh 30.8, EBV gp42 block inactive, MEX-5 binding inactive, MCL1-BIM inh 42.8, Bcl-xL primary 39.8 and GLD-1 TGE cf inactive.
`Cc1cccn2c(=O)c(/C=C(\C#N)S(=O)(=O)c3ccccc3)c(N3CCN(C)CC3)nc12` gave GLD-1 RNA inh inactive, EBV gp42 block inactive, MEX-5 binding inactive, MCL1-BIM inh inactive and Bcl-xL primary inactive.
O=c1oc2cc(O)ccc2c2oc3cc(O)ccc3c12 was read as GLD-1 RNA inh inactive, EBV gp42 block inactive, MEX-5 binding inactive, MCL1-BIM inh inactive and Bcl-xL primary inactive.
COc1ccc(CCN2C(=S)N(C)C(=O)C2CC(=O)Nc2ccc(F)cc2)cc1 (stereo unspecified) was read as GLD-1 RNA inh 61, EBV gp42 block inactive, MEX-5 binding inactive, MCL1-BIM inh inactive, Bcl-xL primary inactive and GLD-1 TGE cf inactive.
For CC(=O)c1ccc(NC(=S)N(C)C2CCN(C)CC2)cc1 the results were GLD-1 RNA inh inactive, EBV gp42 block inactive, MEX-5 binding inactive, MCL1-BIM inh inactive and Bcl-xL primary inactive.
For COc1ccc(NC(=O)c2oc3ccccc3c2NC(=O)C2CCCO2)cc1OC (stereo unspecified) the results were GLD-1 RNA inh 70, EBV gp42 block inactive, MEX-5 binding inactive, MCL1-BIM inh inactive, Bcl-xL primary inactive and GLD-1 TGE cf inactive.
`COc1ccccc1-n1c(SCC(=O)c2ccc(O)cc2O)nc2cc([N+](=O)[O-])ccc21` gave GLD-1 RNA inh inactive, EBV gp42 block inactive, MEX-5 binding inactive, MCL1-BIM inh inactive and Bcl-xL primary inactive.
`O=C(Nc1ncccc1O)c1cccc(S(=O)(=O)N2CCc3ccccc32)c1` gave GLD-1 RNA inh inactive, EBV gp42 block inactive, MEX-5 binding inactive, MCL1-BIM inh inactive and Bcl-xL primary inactive.
`O=C(CN1c2ccccc2Sc2ccccc21)NNC(=S)Nc1ccc(Cl)cc1` gave GLD-1 RNA inh inactive, EBV gp42 block inactive, MEX-5 binding inactive, MCL1-BIM inh inactive and Bcl-xL primary inactive.
Screening CCc1ccc(/C=C2/SC(=S)N(CCC(=O)Nc3cccc(C(=O)O)c3)C2=O)cc1 returned GLD-1 RNA inh inactive, MEX-5 binding inactive, MCL1-BIM inh inactive and Bcl-xL primary inactive.
Screening O=C(c1ccc(Cl)nc1)N1CCN(S(=O)(=O)c2ccccc2)CC1 returned GLD-1 RNA inh inactive, EBV gp42 block inactive, MEX-5 binding inactive, MCL1-BIM inh inactive and Bcl-xL primary inactive.
